Experiment [1] addresses Retinoic acid receptor RXR-alpha (Homo sapiens) (UniProt P19793). Description: qHTS assay to identify small molecule agonists of the RXR signaling pathway (AID 1159527; calls by dose curve; also: nearly all actives have a fitted effect of over 35% in size). In short, it runs like this:
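Agonist-mode beta-lactamase reporter assay: HEK 293T RXR-alpha-UAS-bla cells treated 16 hr at 37 C with compounds, 9-cis retinoic acid as positive control. LiveBLAzer FRET substrate, 405 nm excitation, 460/530 nm emission.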

Experiment [2] is described as follows: qHTS assay to identify small molecule agonists of the RXR signaling pathway - cell viability counter screen (AID 1159529). Also: nearly all actives have a fitted effect of over 50% in size. In outline: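 CellTiter-Glo luminescence gave viability in the wells also read for beta-lactamase. Cells (RXR-alpha-UAS-bla HEK 293T, 2% charcoal-stripped FBS medium) had 5 hr plating, then 16 hr compound exposure at 37 C; tetraoctyl ammonium bromide served as positive control.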

The nature of experiment [3]: qHTS assay to identify small molecule antagonists of the retinoid acid receptor (RAR) signaling pathway - cell viability counter screen (AID 1159551). Also: nearly all actives have a fitted effect of over 35% in size. In outline:
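Cells (C3RL4) are plated, incubated overnight, dosed with compound in DMSO, then given retinol at 1 uM final. After 6 h at 37 C, CellTiter-Glo is added and luminescence read following 30 min at room temperature.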

A short description of experiment [4]: qHTS assay to identify small molecule antagonists of the retinoic acid receptor (RAR) signaling pathway (AID 1159552; also: nearly all actives have a fitted effect of over 50% in size). In outline:
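Luminescent RARE reporter read-out in C3RL4 cells: 6 hr co-treatment at 37 C of test compounds with retinol at 1 uM final. Cells plated overnight beforehand; luciferase reagent incubated 30 min at room temperature before reading.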

A short description of experiment [5]: qHTS assay to identify small molecule agonists of the retinoic acid receptor (RAR) signaling pathway (AID 1159553). Also: potency is read from the fitted curve at half-maximal effect. The settings on record: C3RL4 RARE luciferase reporter, agonist, 6 h; activation: at 73.3 µM (top of the series). In short, it runs like this: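 Seed C3RL4 reporter cells at 1,000 per well and incubate overnight at 37 C. Add compounds in DMSO, incubate 6 hr. Add luciferase reagent, wait 30 min at room temperature, read luminescence.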

A short description of experiment [6]: qHTS assay to identify small molecule antagonists of the estrogen related receptor (ERR) signaling pathway from Tox21 library - cell viability counter screen (AID 1224834). Also: nearly all actives have a fitted effect of over 30% in size. In short, it runs like this:
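ERR cells, 2,000/well; 6 h settle at 37 C/5% CO2; pin-tool compound transfer in DMSO; 17.5 h at 37 C; CellTiter-Fluor, 30 min; fluorescence intensity.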

A short description of experiment [7]: qHTS assay to identify small molecule agonists of the constitutive androstane receptor (CAR) signaling pathway - cell viability counter screen (AID 1224836). Also: nearly all actives have a fitted effect of over 45% in size. In outline: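 Cell viability multiplexed with the CAR agonist screen: CellTiter-Fluor fluorescence after 23 hr at 37 C. HepG2-CYP2B6-hCAR cells got compounds at 15 concentrations with PK11195 at 0.75 uM final.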

Experiment [8] in a line: qHTS assay to identify small molecule antagonists of the constitutive androstane receptor (CAR) signaling pathway - cell viability counter screen (AID 1224837). Also: nearly all actives have a fitted effect of over 45% in size. In short, it runs like this:
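Viability was measured with CellTiter-Fluor in a HepG2 line carrying stably transfected hCAR and a CYP2B6-2.2kb construct. Cells were exposed for 23 hr at 37 C to 15 compound concentrations with 50 nM CITCO as agonist.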

Experiment [9] deals with Nuclear receptor subfamily 1 group I member 3 (Homo sapiens) (UniProt Q14994). Nature of the experiment: qHTS assay to identify small molecule antagonists of the constitutive androstane receptor (CAR) signaling pathway (AID 1224838).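 Also: HepG2 cells stably expressing hCAR with CYP2B6 luciferase reporter stimulated by CITCO; nearly all actives have a fitted effect of over 40% in size.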 In outline: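 Antagonist mode used CITCO at a final 50 nM to activate CAR in human hepatoma HepG2 cells carrying stable hCAR and a 2.2 kb CYP2B6 promoter-luciferase construct. Compounds were tested at 15 concentrations over 24 h, with luminescence as the end point.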

For experiment [10] the target is unchanged. Description: qHTS assay to identify small molecule agonists of the constitutive androstane receptor (CAR) signaling pathway (AID 1224839). Also: nearly all actives have a fitted effect of over 15% in size. In short, it runs like this:
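Luminescent ONE-Glo read-out after 24 hr, 37 C exposure of double-stable HepG2-CYP2B6-hCAR reporter cells to a 15-point compound series, in the presence of 0.75 uM PK11195 (final).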

Experiment [11] in a line: qHTS assay to identify small molecule antagonists of the estrogen related receptor signaling pathway with the pleiotropic PPARgamma coactivator (PGC) from Tox21 10K library - cell viability counter screen (AID 1224840; active = well fitted cell-killing curve with a large enough effect in the repeat runs, not every such curve was filed as active; also: nearly all actives have a fitted effect of over 40% in size). In short, it runs like this:
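Multiplexed viability counter screen in the PGC/ERR cell line: cells treated with DMSO-dissolved compounds for 17.5 hours at 37 C, then viability measured as CellTiter-Fluor fluorescence.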

Experiment [12] concerns the target Thyrotropin receptor (Homo sapiens) (UniProt P16473). Nature of the experiment: qHTS assay to identify small molecule agonists of the thyroid stimulating hormone receptor (TSHR) signaling pathway (AID 1224843; calls by dose curve; also: nearly all actives have a fitted effect of over 45% in size). In outline:
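A cell-based cAMP HTRF format was run in TSHR-transfected HEK293 cells, 800 per well. Treatment: 30 min, room temperature. Detection: 1 h with labelled cAMP and anti-cAMP cryptate. Concentration-response over 15 points, three replicates.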

Experiment [13] in a line: qHTS assay to identify small molecule agonists of the hypoxia (HIF-1) signaling pathway - cell viability counter screen (AID 1224844; calls by dose curve; also: nearly all actives have a fitted effect of over 50% in size). In short, it runs like this:
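Cytotoxicity was measured in parallel with the HRE-driven beta-lactamase readout: after 17 hrs of compound exposure at 37C, HRE-bla ME-180 cells received CellTiter-Glo and luminescence was recorded 30 min later.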

A short description of experiment [14]: qHTS assay to identify small molecule agonists of H2AX (AID 1224845; active = well fitted activation curve with a large enough effect in the signal ratio in the repeat runs, not every such curve was filed as active; the % refers to the signal ratio). In outline: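 Phospho-H2AX Ser139 measured by HTRF (ex 320 nm; em 665 and 620 nm) after 24 hr antibody incubation. Compounds, 15 concentrations, 0.76% DMSO, were applied to CHO-K1 cells for 3hr at 37C before lysis.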
Experiment [15] can be described thus: qHTS assay to identify small molecule agonists of the hypoxia (HIF-1) signaling pathway (AID 1224846; active = well fitted activation curve with a large enough effect in the signal ratio in the repeat runs, not every such curve was filed as active; the % refers to the signal ratio). In short, it runs like this:
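Compounds from the Tox21 10K library, dissolved in DMSO, are tested for induction of a hypoxia response element–controlled beta-lactamase reporter in ME-180 cells. Exposure lasts 17 hrs at 37C after a 5 hr settling period, followed by CCF4-AM FRET substrate.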

Experiment [16] is described as follows: qHTS assay to identify small molecule antagonists of the estrogen related receptor (ERR) signaling pathway from Tox21 library (AID 1224848). Also: nearly all actives have a fitted effect of over 50% in size. In outline:
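ERR cell line, 2,000 cells/well. 6 h settle, then compound (DMSO) added; 18 h at 37 C; ONE-Glo luminescence after 30 min RT.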

The nature of experiment [17]: qHTS assay to identify small molecule antagonists of the estrogen related receptor signaling pathway with the pleiotropic PPARgamma coactivator (PGC) from Tox21 10K library (AID 1224841; call rule not given here). In short, it runs like this: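 Steps: plate 2,000 PGC/ERR cells per well; incubate 6 h at 37 C with 5% CO2; transfer compounds from DMSO stocks by pin tool; incubate 18 h at 37 C; add One-Glo; measure luminescence 30 min later.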

Experiment [18] in a line: qHTS assay to identify small molecule agonists of the estrogen related receptor signaling pathway with the pleiotropic PPARgamma coactivator (PGC) from Tox21 10K library (AID 1224842). Also: nearly all actives have a fitted effect of over 15% in size. In short, it runs like this:
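Luminescence from One-Glo (30 min, room temperature) measured after PGC/ERR cells had 18 h at 37 C with pinned compound (23 nL in DMSO). Cells had been seeded at 2,000 per well and pre-incubated 6 h.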

A short description of experiment [19]: qHTS assay to identify small molecule agonists of H2AX - cell viability counter screen (AID 1224847; calls by dose curve;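 also: wild-type CHO-K1 cells; top concentration of the series differs between compounds; nearly all actives have a fitted effect of over 30% in size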). In outline: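 Counter-screen for viability: CellTiter-Glo ATP luminescence read after 3 h compound treatment (15-point titration, 0.76% DMSO final) of CHO-K1 cells at 37C, with 30 min room-temperature reagent incubation.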
The target of experiment [20] is Luciferin 4-monooxygenase (Photinus pyralis) (UniProt P08659). Description: qHTS assay to identify small molecule inhibitors of firefly luciferase (AID 1224835). Also: nearly all actives have a fitted effect of over 25% in size. In short, it runs like this: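 Inhibition of purified Photinus luciferase is measured by luminescence. Substrate levels (D-luciferin, ATP) sit at their KM values. Each compound is tested in a concentration series.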

Results filed as inconclusive are left out. A number with no mark means an inactive call. Active and inactive are the calls of the source. Unless noted, calls follow the shape of the dose curve; as a rule, active = well fitted curve in the direction sought with a large enough effect in the repeat runs; inconclusive = weak or mixed curves; inactive = no such curve, though single readings can be large; an effect the other way counts as inactive or inconclusive.

Chain of Luciferin 4-monooxygenase (Photinus pyralis) (P08659 whole entry, looked up): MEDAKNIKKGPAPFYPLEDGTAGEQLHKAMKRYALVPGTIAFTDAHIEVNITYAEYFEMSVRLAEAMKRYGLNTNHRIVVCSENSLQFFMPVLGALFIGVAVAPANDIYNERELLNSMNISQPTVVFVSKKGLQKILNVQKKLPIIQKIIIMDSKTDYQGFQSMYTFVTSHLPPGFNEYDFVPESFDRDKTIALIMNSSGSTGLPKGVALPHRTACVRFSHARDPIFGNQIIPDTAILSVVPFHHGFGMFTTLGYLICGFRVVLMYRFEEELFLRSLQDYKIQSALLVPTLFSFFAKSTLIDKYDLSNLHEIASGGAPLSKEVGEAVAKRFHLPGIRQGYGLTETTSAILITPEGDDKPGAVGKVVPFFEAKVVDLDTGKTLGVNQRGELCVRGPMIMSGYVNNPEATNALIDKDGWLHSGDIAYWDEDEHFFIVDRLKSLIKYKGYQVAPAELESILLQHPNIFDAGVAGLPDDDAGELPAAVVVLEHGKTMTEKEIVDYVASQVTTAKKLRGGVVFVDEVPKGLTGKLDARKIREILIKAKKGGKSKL
Chain of Retinoic acid receptor RXR-alpha (Homo sapiens) (P19793 whole entry, looked up): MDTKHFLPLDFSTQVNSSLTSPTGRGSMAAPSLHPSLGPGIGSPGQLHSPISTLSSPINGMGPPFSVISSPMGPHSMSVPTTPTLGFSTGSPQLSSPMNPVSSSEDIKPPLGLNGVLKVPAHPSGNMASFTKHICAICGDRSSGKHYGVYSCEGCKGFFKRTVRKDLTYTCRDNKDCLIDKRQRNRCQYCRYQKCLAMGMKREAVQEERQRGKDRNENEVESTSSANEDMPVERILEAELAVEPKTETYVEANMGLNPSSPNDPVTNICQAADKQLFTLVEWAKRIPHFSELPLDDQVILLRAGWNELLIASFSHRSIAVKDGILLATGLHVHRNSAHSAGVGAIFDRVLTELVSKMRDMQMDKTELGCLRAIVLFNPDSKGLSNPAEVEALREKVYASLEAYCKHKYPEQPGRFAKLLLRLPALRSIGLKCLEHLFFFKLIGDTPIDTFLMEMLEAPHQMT
Chain of Thyrotropin receptor (Homo sapiens) (P16473 whole entry, looked up): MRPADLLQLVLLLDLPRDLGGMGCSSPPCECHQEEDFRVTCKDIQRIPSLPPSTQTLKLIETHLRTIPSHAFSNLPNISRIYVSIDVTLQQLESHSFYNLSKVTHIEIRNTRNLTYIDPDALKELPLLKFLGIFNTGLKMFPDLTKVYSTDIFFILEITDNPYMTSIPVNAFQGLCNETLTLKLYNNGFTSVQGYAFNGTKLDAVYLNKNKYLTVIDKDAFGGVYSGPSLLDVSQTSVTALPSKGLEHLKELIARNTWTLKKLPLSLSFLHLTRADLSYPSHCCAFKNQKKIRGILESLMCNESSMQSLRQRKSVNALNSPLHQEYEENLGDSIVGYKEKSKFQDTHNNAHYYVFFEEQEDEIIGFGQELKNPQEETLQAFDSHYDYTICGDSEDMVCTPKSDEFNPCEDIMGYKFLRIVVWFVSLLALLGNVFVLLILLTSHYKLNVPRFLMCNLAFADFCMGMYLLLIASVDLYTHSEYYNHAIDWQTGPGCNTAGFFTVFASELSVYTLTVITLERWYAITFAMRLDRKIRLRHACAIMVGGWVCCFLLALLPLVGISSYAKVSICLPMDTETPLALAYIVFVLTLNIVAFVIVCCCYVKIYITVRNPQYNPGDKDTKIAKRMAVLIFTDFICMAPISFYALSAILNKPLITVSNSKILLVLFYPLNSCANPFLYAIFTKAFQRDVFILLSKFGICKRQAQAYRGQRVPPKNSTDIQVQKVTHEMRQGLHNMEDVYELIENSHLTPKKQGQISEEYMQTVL
Chain of Nuclear receptor subfamily 1 group I member 3 (Homo sapiens) (Q14994 whole entry, looked up): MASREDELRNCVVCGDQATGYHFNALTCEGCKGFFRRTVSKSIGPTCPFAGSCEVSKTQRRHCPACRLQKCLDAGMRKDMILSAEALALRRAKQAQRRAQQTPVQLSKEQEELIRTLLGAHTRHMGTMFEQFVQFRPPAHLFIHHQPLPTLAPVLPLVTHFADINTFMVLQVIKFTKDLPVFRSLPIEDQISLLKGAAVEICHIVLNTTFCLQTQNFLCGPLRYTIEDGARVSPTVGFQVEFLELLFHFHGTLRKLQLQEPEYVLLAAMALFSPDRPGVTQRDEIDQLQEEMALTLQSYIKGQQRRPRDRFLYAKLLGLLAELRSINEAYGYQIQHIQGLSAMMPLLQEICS

As for `CCCCC(CC)CNC(=O)CC(C)OC(=O)CCC(=O)O` (stereo unspecified), the Potency entry in experiment [1], in [4], in [6], in experiment [8], in experiment [9] and in experiment [10] was “inactive” each time. Further, the Potency result in experiment [16] was “inactive”. Moreover, the call in experiment [2], in experiment [3], in experiment [7], in experiment [11], in experiment [12] and in experiment [13] was inactive. For the same molecule, the result in [14] and in experiment [15] was inactive. For the same molecule, the Potency in [5] is 29.8 µM (active).

In the case of `OC[C@@H](O)[C@H](O)[C@@H](O)[C@@H](O)CO`, the Potency result in [1], in experiment [4], in experiment [5], in experiment [6], in [8] and in experiment [17] was “inactive” each time. The Potency result in [19] and in [16] was “inactive” throughout. The result in [2], in experiment [3], in experiment [7], in experiment [11], in [18] and in [12] was inactive. In addition, the result in experiment [13], in [14] and in experiment [15] was inactive.

As for `CN[C@@H]1[C@@H](O)[C@@H](O[C@@H]2[C@H](O)[C@H](O[C@H]3OC(CN)=CC[C@H]3N)[C@@H](N)C[C@H]2N)OCC1(C)O` (stereo partly specified), the Potency result in experiment [1], in experiment [4], in experiment [5], in [6], in [20] and in experiment [19] was “inactive” in each case. Besides, in experiment [16], the Potency entry is “inactive”. Moreover, the result in experiment [2], in [3], in experiment [11], in experiment [18], in [12] and in experiment [13] was inactive. In addition, the molecule was classed as inactive in experiment [14].

As to `CC(C)c1ccccc1O`, the Potency entry in experiment [1], in experiment [4], in experiment [5], in [6], in experiment [20] and in experiment [8] was “inactive” in each case. Moreover, the Potency entry in [19] was “inactive”. In addition, the call in experiment [2], in [3], in [7], in experiment [11], in [13] and in experiment [14] was inactive. In addition, the outcome in experiment [15] was inactive.

On to `CC(C)C(=O)c1ccccc1`, for which the Potency entry in experiment [1], in [4], in [5], in [6], in experiment [8] and in experiment [17] was “inactive” throughout. Moreover, the Potency entry in experiment [19] and in experiment [16] was “inactive” each time. In addition, the call in experiment [2], in [3], in [7], in [18], in experiment [12] and in [13] was inactive. For the same molecule, the outcome in experiment [14] and in experiment [15] was inactive.

With `CCOC(=O)C(C)(C)C`, the Potency result in experiment [1], in [4], in [5], in experiment [6], in [20] and in experiment [8] was “inactive” each time. Moreover, the Potency result in [19] is “inactive”. The result in [2], in experiment [3], in [11], in experiment [12], in experiment [13] and in experiment [14] was inactive. For the same molecule, the call in [15] was inactive.

The values above are taken from PubChem BioAssay (Tox21).
